Data from PubChem BioAssay (Tox21).
Records with an inconclusive call do not appear. Active and inactive are the calls of the source. Unless noted, calls follow the shape of the dose curve; as a rule, active = well fitted curve in the direction sought with a large enough effect in the repeat runs; inconclusive = weak or mixed curves; inactive = no such curve, though single readings can be large; an effect the other way counts as inactive or inconclusive.

What was measured:
[1] = qHTS assay to identify small molecule antagonists of the glucocorticoid receptor (GR) signaling pathway - cell viability counter screen (AID 720693); conditions: GR-bla HeLa viability, CellTiter-Glo luminescence, 18 h, with 5 nM dexamethasone present; series mostly up to 58.5 µM; also: nearly all actives have a fitted effect of over 55% in size
[2] = qHTS assay for identifying genotoxic compounds that show differential cytotoxicity against isogenic chicken DT40 cell lines with known DNA damage response pathways - wild type cell line (AID 743012); conditions: DT40 wild type chicken cells viability, CellTiter-Glo, 40 h; series mostly up to 68.4 µM; also: nearly all actives have a fitted effect of over 60% in size; also: potency is read from the fitted curve at half-maximal effect
In short: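 Viability by ATP luminescence (CellTiter-Glo, 30 min RT) after 40 h compound treatment at 37 C/5% CO2, using 300 parental DNA repair-proficient DT40 cells per well.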

[3] = qHTS assay for identifying genotoxic compounds that show differential cytotoxicity against isogenic chicken DT40 cell lines with known DNA damage response pathways - Rad54/Ku70 mutant cell line (AID 743015); conditions: DT40 Rad54/Ku70 mutant viability, CellTiter-Glo, 40 h; series mostly up to 66.8 µM; also: nearly all actives have a fitted effect of over 60% in size; also: potency is read from the fitted curve at half-maximal effect
[4] = qHTS assay to identify small molecule antagonists of the androgen receptor (AR) signaling pathway - cell viability counter screen (AID 743033; also: nearly all actives have a fitted effect of over 45% in size); conditions: AR-bla HEK293 viability, CellTiter-Glo luminescence, 16 h; series mostly up to 58.5 µM
[5] = qHTS assay to identify small molecule antagonists of the androgen receptor (AR) signaling pathway using the MDA cell line - cell viability counter screen (AID 743041; also: nearly all actives have a fitted effect of over 45% in size); conditions: MDA-kb2 viability, CellTiter-Fluor, 16 h, cells co-treated with R1881 androgen agonist; series mostly up to 70.3 µM
In short: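 Using the breast carcinoma line MDA-kb2 AR-luc, test chemicals were co-incubated with R1881 for 16 h; CellTiter-Fluor reagent, added at 15.5 h, provided a fluorescence measure of live cells.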

[6] = qHTS assay to identify small molecule antagonists of the thyroid receptor (TR) signaling pathway - cell viability counter screen (AID 743064); conditions: GH3.TRE-Luc viability, CellTiter-Fluor, 24 h; series mostly up to 70.3 µM; also: nearly all actives have a fitted effect of over 50% in size; also: potency is read from the fitted curve at half-maximal effect
In short: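 GH3.TRE-Luc rat pituitary cells dosed after 4 hr plating, co-stimulated with T3 at 1 nM final, incubated 23.5 h at 37 C. Viability measured in the same wells by CellTiter-Fluor fluorescence after 30 min further at 37 C.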

[7] = qHTS assay to identify small molecule antagonists of the thyroid receptor (TR) signaling pathway (AID 743065); conditions: GH3.TRE-Luc, T3-stimulated luciferase inhibition, 23.5 h; series mostly up to 70.3 µM; also: nearly all actives have a fitted effect of over 55% in size; also: potency is read from the fitted curve at half-maximal effect
In short: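 Antagonism measured as loss of luciferase signal in GH3 cells stably carrying a TRE-luciferase reporter, co-treated with compound and T3 (1 nM final) for 23.5 h at 37 C. Viability was read in the same well by CellTiter-Fluor.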

[8] = tested on: thyroid hormone receptor (rat, GH3 cells); test: qHTS assay to identify small molecule agonists of the thyroid receptor (TR) signaling pathway (AID 743066; calls by dose curve); conditions: GH3.TRE-Luc cells, TR agonist luciferase, 24 h; series mostly up to 83.9 µM
[9] = qHTS assay to identify small molecule antagonists of the estrogen receptor alpha (ER-alpha) signaling pathway - cell viability counter screen (AID 743074; calls by dose curve; also: nearly all actives have a fitted effect of over 45% in size); conditions: ERalpha-bla HEK293 viability, CellTiter-Glo luminescence, 18 h; series mostly up to 69.4 µM
[10] = qHTS assay to identify small molecule antagonists of the estrogen receptor alpha (ER-alpha) signaling pathway using the BG1 cell line - cell viability counter screen (AID 743081); conditions: BG1Luc4E2 viability, CellTiter-Fluor, 22 h; series mostly up to 70.3 µM;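 also: compound given together with 17beta-estradiol as the ER stimulus; nearly all actives have a fitted effect of over 45% in size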; also: potency is read from the fitted curve at half-maximal effect
[11] = biological target: Aromatase (Homo sapiens) (UniProt P11511); test: qHTS assay to identify aromatase inhibitors (AID 743083); conditions: MCF-7 aro ERE, testosterone-driven ERE luciferase, 24 h; series mostly up to 70.3 µM; also: nearly all actives have a fitted effect of over 55% in size
Aromatase (Homo sapiens), sequence (P11511 whole entry, looked up): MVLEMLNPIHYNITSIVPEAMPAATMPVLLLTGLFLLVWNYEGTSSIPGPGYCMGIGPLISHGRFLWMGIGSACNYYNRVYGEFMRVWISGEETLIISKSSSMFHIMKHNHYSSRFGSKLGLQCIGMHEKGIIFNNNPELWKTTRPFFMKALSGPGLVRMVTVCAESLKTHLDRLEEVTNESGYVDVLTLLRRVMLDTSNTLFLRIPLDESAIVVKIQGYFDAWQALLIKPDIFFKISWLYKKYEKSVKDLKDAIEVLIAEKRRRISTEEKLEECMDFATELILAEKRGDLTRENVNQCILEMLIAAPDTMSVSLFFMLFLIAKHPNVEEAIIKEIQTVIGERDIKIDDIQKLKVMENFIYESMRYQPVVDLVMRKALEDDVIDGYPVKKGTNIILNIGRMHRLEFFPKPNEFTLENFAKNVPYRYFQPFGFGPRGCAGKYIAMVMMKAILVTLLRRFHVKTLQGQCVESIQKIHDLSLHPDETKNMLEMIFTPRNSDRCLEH

[12] = qHTS assay to identify aromatase inhibitors - cell viability counter screen (AID 743084); conditions: MCF-7 aro ERE viability, CellTiter-Fluor, 24 h; series mostly up to 70.3 µM;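 also: cells stimulated with testosterone during compound exposure; nearly all actives have a fitted effect of over 55% in size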; also: potency is read from the fitted curve at half-maximal effect
[13] = qHTS assay for identifying genotoxic compounds that show differential cytotoxicity against isogenic chicken DT40 cell lines with known DNA damage response pathways - Rev3 mutant cell line (AID 743014); conditions: chicken DT40 Rev3-/- viability, CellTiter-Glo, 40 h; series mostly up to 68.4 µM; also: nearly all actives have a fitted effect of over 55% in size; also: potency is read from the fitted curve at half-maximal effect
[14] = biological target: Androgen receptor (Homo sapiens) (UniProt P10275); test: qHTS assay to identify small molecule agonists of the androgen receptor (AR) signaling pathway (AID 743036; active = well fitted activation curve with a large enough effect in the signal ratio in the repeat runs, with a control signal flat, not every such curve was filed as active; the % refers to the signal ratio); conditions: HEK293 AR-UAS-bla GripTite, beta-lactamase FRET ratio, 16 h; series mostly up to 62.4 µM
Androgen receptor (Homo sapiens), sequence (P10275 whole entry, looked up): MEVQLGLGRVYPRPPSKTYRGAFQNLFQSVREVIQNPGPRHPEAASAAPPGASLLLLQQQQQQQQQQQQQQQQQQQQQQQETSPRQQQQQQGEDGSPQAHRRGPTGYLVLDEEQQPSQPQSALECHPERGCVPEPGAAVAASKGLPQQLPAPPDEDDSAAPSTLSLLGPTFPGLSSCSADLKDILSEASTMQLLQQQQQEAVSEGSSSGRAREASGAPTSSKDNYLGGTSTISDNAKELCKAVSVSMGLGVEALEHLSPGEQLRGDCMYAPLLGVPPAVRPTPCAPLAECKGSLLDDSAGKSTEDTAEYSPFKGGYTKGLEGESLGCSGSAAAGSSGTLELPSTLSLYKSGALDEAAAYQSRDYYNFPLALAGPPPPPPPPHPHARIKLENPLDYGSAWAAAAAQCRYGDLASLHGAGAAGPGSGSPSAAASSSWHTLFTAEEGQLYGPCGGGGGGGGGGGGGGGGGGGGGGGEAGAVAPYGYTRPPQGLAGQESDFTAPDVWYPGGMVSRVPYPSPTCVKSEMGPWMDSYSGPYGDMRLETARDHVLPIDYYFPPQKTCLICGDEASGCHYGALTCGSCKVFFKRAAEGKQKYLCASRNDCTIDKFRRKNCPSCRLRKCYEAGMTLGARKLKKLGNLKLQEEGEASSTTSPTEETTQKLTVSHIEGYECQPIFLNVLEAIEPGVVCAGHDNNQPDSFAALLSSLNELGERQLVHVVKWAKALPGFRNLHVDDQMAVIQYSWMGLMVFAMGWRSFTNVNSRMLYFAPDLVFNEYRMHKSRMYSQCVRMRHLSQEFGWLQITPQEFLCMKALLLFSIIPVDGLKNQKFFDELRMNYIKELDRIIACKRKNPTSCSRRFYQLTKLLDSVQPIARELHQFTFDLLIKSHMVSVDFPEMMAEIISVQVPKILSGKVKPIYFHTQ
In short: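 AR-UAS-bla HEK293 cells, plated 4 h before dosing, were treated with compound for 16 h at 37C. beta-Lactamase reporter read after 2 h with LiveBLAzer B/G FRET substrate at room temperature.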

[15] = biological target: Androgen receptor (Homo sapiens) (UniProt P10275); test: qHTS assay to identify small molecule agonists of the androgen receptor (AR) signaling pathway using the MDA cell line (AID 743040; also: nearly all actives have a fitted effect of over 20% in size); conditions: MDA-kb2 AR-luc cells, MMTV luciferase, 16 h; series mostly up to 70.3 µM
In short: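 Stable MMTV-luciferase reporter in MDA-kb2 cells; note the promoter carries GR as well as AR response elements. 16 h compound treatment, 37C, 0% CO2; ONE-Glo luminescence endpoint.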

[16] = biological target: Androgen receptor (Homo sapiens) (UniProt P10275); test: qHTS assay to identify small molecule antagonists of the androgen receptor (AR) signaling pathway using the MDA cell line (AID 743042; also: nearly all actives have a fitted effect of over 55% in size); conditions: MDA-kb2 AR-luc, MMTV luciferase, R1881 antagonist, 16 h; series mostly up to 70.3 µM
In short: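 Antagonist mode: compounds plus R1881 agonist added to MDA-kb2 AR-luc cells, incubated 16 h at 37C. Luciferase reporter luminescence quantified, with multiplexed CellTiter-Fluor readout for cell viability.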

[17] = biological target: Estrogen receptor (Homo sapiens) (UniProt P03372); test: qHTS assay to identify small molecule antagonists of the estrogen receptor alpha (ER-alpha) signaling pathway (AID 743069; active = well fitted curve in the direction sought with a large enough effect in the signal ratio in the repeat runs, not every such curve was filed as active; the % refers to the signal ratio); conditions: HEK293 ER-alpha-UAS-bla, beta-lactamase ratio, antagonist mode; series mostly up to 69.4 µM
Estrogen receptor (Homo sapiens), sequence (P03372 whole entry, looked up): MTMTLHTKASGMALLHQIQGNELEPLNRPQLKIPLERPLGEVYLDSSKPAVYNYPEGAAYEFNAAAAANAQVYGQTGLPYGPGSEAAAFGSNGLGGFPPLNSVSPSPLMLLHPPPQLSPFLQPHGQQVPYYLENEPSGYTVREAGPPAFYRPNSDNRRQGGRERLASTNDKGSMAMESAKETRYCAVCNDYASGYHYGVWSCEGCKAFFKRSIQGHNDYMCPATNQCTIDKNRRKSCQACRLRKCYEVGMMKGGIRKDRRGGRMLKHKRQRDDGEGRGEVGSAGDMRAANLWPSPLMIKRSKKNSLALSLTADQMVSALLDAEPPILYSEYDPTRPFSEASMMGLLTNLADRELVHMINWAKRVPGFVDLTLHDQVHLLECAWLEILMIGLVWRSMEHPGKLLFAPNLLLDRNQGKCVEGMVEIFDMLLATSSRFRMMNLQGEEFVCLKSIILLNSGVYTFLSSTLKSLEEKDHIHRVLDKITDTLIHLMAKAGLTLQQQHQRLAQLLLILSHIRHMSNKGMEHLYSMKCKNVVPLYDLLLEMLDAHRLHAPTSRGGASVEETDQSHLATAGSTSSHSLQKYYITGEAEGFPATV
In short: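 Fluorescence intensity from a beta-lactamase FRET substrate served as the read-out. Cells: HEK293 with stably integrated ER-alpha-UAS-bla reporter. Agonist 17beta-estradiol was co-added with compounds; incubation 18 hr at 37C, substrate 2 hr at room temperature.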

[18] = biological target: Estrogen receptor (Homo sapiens) (UniProt P03372); test: qHTS assay to identify small molecule agonists of the estrogen receptor alpha (ER-alpha) signaling pathway (AID 743075; calls by dose curve); conditions: HEK293 ER-alpha-UAS-bla, beta-lactamase FRET ratio, 18 h; series mostly up to 70.1 µM
[19] = biological target: Estrogen receptor (Homo sapiens) (UniProt P03372); test: qHTS assay to identify small molecule agonists of the estrogen receptor alpha (ER-alpha) signaling pathway using the BG1 cell line (AID 743079); conditions: BG1Luc4E2 cells, ERE-luciferase agonist, 22 h; series mostly up to 70.3 µM; also: nearly all actives have a fitted effect of over 20% in size; also: potency is read from the fitted curve at half-maximal effect
[20] = qHTS assay to identify small molecule antagonists of the estrogen receptor alpha (ER-alpha) signaling pathway using the BG1 cell line (AID 743080; calls by dose curve;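 also: BG1 cells stimulated with 17beta-estradiol alongside compound; nearly all actives have a fitted effect of over 25% in size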); conditions: BG1Luc4E2 ERE-luciferase antagonist mode, luminescence; series mostly up to 70.3 µM
In short: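 Readout is ONE-Glo luminescence, taken 30 min at room temperature after reagent addition, preceded by a CellTiter-Fluor viability read; BG1-Luc-4E2 cells had received compound and 17beta-estradiol for 21.5 h at 37 C.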

Measured: Potency

CC(=O)OCC1=C(C(=O)O)N2C(=O)[C@@H](NC(=O)CSc3ccncc3)[C@H]2SC1
inactive: [1] | [2] | [3] | [4] | [5] | [6] | [7] | [8] | [9] | [10] | [11] | [12]

O=S(=O)(Cl)c1c(Cl)cccc1Cl
inactive: [1] | [13] | [3] | [4] | [14] | [15] | [5] | [16] | [6] | [17] | [9] | [18] | [19] | [20] | [10] | [11] | [12]

Cc1ccc(N(CC2=NCCN2)c2cccc(O)c2)cc1
inactive: [1] | [4] | [5] | [8] | [17] | [9] | [18] | [20] | [10] | [11] | [12]
active: [2] 23.7 µM

SCCc1cnccn1
inactive: [1] | [2] | [3] | [4] | [5] | [6] | [7] | [8] | [17] | [20] | [10] | [11] | [12]

CCCCCCCCCCCCCCCCCC(=O)OCC(CC)CCCC (stereo not given)
inactive: [1] | [2] | [3] | [4] | [5] | [6] | [7] | [8] | [10] | [11]

FC(F)(F)C(F)(F)C(F)(F)C(F)(F)CCI
inactive: [1] | [2] | [3] | [4] | [5] | [6] | [17] | [9] | [18] | [20] | [10] | [11] | [12]
active: [19] 27.9 µM

N[C@@H](Cc1cc(I)c(O)c(I)c1)C(=O)O
inactive: [1] | [2] | [3] | [4] | [5] | [6] | [7] | [8] | [17] | [18] | [19] | [20] | [11] | [12]

CC(C)(C)CCCCCCOC(=O)c1ccccc1C(=O)OCCCCCCC(C)(C)C
inactive: [1] | [2] | [3] | [4] | [5] | [7] | [17] | [18] | [19] | [20] | [10] | [11] | [12]

CC[C@@H](CO)NCCN[C@@H](CC)CO
inactive: [1] | [2] | [3] | [4] | [5] | [9] | [10] | [11] | [12]

CC(C(=O)O)c1ccc(C(=O)c2cccs2)cc1 (stereo not given)
inactive: [1] | [2] | [3] | [4] | [5] | [6] | [7] | [8] | [9] | [10] | [11] | [12]

CC(C)(C)S
inactive: [1] | [2] | [3] | [4] | [6] | [7] | [8] | [17] | [9] | [18] | [19] | [20] | [10] | [11] | [12]

CN1CCCN(C(c2ccccc2)c2ccc(Cl)cc2)CC1 (stereo not given)
inactive: [1] | [15] | [5] | [16] | [8] | [17] | [18] | [19] | [20] | [11]
active: [2] 9.44 µM | [3] 18.8 µM | [6] 6.68 µM | [7] 10.6 µM | [12] 21.1 µM

O=C(Oc1ccccc1)c1ccc2ccccc2c1O
inactive: [1] | [4] | [14] | [15] | [5] | [16] | [6] | [8] | [17] | [9] | [18] | [10] | [11] | [12]
active: [13] 54.5 µM | [3] 48.6 µM

COc1cc(NC(C)CCCN)c2ncccc2c1 (stereo not given)
inactive: [1] | [5] | [8] | [17] | [9] | [18] | [11] | [12]
active: [2] 11.4 µM | [3] 12.7 µM | [6] 11.4 µM | [10] 10.1 µM

C[C@@H]1C[C@H]2[C@@H]3CCC4=CC(=O)C=C[C@]4(C)[C@@]3(F)[C@@H](O)C[C@]2(C)[C@@]1(O)C(=O)COP(=O)(O)O
inactive: [1] | [2] | [3] | [4] | [5] | [6] | [7] | [8] | [9] | [18] | [10] | [11] | [12]

CCCCCCCCCCCCCOC(=O)CCSCCC(=O)OCCCCCCCCCCCCC
inactive: [1] | [2] | [3] | [4] | [5] | [6] | [7] | [8] | [9] | [10] | [11] | [12]

O=C(NS(=O)(=O)/C=C/c1ccccc1)c1ccc(F)cc1Cl
inactive: [1] | [2] | [3] | [4] | [5] | [6] | [7] | [8] | [9] | [18] | [10] | [11] | [12]

CCCCOC(=O)CCCCC(=O)OCCCC
inactive: [1] | [2] | [3] | [4] | [5] | [6] | [7] | [8] | [9] | [10] | [12]

CC(C)Cc1ccc(CC(=O)O)cc1
inactive: [1] | [2] | [3] | [4] | [5] | [6] | [7] | [8] | [9] | [10] | [11] | [12]
